Measurements from PubChem BioAssay AID624094 (National Center for Advancing Translational Sciences (NCATS), 2012).
Inconclusive results are not listed. Active and inactive are the calls of the source. Calls come from the whole dose curve; as a rule, active = well fitted inhibition curve with a large enough effect; inconclusive = small, poorly fitted or top-dose-only effect; inactive = flat fitted curve, though single readings scatter.

The compounds below were run against Dual specificity protein kinase CLK4 (Homo sapiens) (UniProt Q9HAZ1) (assay: Confirmation Assay for Inhibitors of Clk4 (Kinase-Glo Assay): KU probe). Conditions: recombinant Clk4, Kinase-Glo ATP luminescence; series mostly up to 76.9 µM; activity, negative = inhibition: at the top concentration.
Chain of Dual specificity protein kinase CLK4 (Homo sapiens) (Q9HAZ1 whole entry, looked up): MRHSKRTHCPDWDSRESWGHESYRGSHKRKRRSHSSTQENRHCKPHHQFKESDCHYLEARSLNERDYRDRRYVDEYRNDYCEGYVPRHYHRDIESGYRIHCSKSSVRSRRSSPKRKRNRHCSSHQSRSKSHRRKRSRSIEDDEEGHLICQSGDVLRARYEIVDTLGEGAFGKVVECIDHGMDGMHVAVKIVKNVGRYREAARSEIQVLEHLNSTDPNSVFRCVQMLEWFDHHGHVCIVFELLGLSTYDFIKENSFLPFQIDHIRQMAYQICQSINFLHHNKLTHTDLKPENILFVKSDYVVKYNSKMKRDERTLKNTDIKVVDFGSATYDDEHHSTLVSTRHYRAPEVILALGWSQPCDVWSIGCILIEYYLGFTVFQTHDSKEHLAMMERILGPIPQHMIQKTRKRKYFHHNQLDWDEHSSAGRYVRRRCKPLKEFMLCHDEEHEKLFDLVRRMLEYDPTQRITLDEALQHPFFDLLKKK
Summary of the method: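 Read-out was Kinase-Glo luciferase luminescence of ATP left after 4.5 h room-temperature reaction. Final conditions: Clk4 25 nM, ATP 1 uM, RS peptide 100 uM, 25 mM Tris pH 7.5, 10 mM MgCl2, 0.5 mM EGTA, 2.5 mM DTT, 0.01% Triton X-100.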

Potency, active:
Clc1ccc(CNc2ccnc(-c3cccnc3)n2)cc1 16400 nM
CC(=O)c1ccc(-c2ccc3ncnc(NCc4ccc(C)o4)c3c2)o1 130 nM
FC(F)(F)c1cc(Br)cc(Nc2nccc(-c3ccc4c(c3)OCO4)n2)c1 130 nM
Clc1cncc(CNc2ccnc(-c3ccc4c(c3)OCO4)n2)c1 16400 nM
CN(CC1CCCCC1)c1ncnc2ccc(-c3ccc4c(c3)OCO4)cc12 184 nM
c1cc(-c2ccc3c(c2)OCO3)nc(Nc2ccc3c(c2)OCO3)n1 116 nM
COc1cccc(-c2ncccn2)c1 14600 nM
Clc1ccc(CNc2cc(-c3ccc4c(c3)OCO4)ncn2)cc1Cl 4630 nM
Brc1ccc(CNc2nccc(-c3ccc4c(c3)OCO4)n2)cc1Br 82.3 nM
Clc1ccc(CNc2ccnc(-c3cccnc3)n2)cc1Cl 13000 nM
COc1ccc(CNc2ccnc(-c3cccc(OC)c3)n2)cc1 23200 nM
Fc1cncc(CNc2ccnc(-c3ccc4c(c3)OCO4)n2)c1 8230 nM
CCCN(C)c1ncnc2ccc(-c3ccc4c(c3)OCO4)cc12 58.2 nM
c1ccc2ncc(CNc3ccnc(-c4ccc5c(c4)OCO5)n3)cc2c1 29200 nM
CCCNc1ncnc2ccc(-c3ccc4c(c3)OCO4)cc12 58.2 nM
CCN(C)c1ncnc2ccc(-c3ccc4c(c3)OCO4)cc12 36.8 nM
c1nc(NCC2CC2)c2cc(-c3ccc4c(c3)OCO4)ccc2n1 32.8 nM
Clc1ccc(CNc2nccc(-c3ccc4c(c3)OCO4)n2)cc1Cl 41.2 nM
Clc1ccc(CNc2nccc(-c3ccc4c(c3)OCCO4)n2)cc1Cl 116 nM
Cc1c(-c2ccnc(Nc3cc(Br)cc(C(F)(F)F)c3)n2)sc(=O)n1C 51.9 nM
c1nc(NCC2CCCCC2)c2cc(-c3ccc4c(c3)OCO4)ccc2n1 65.4 nM
Clc1ccc(CNc2ccnc(-c3ccc4c(c3)OCO4)n2)cc1Cl 13000 nM
Brc1cc(Br)cc(CNc2nccc(-c3ccc4c(c3)OCO4)n2)c1 36.8 nM
Clc1cc(CNc2ccnc(-c3ccc4c(c3)OCO4)n2)ccn1 3680 nM
c1cc(-c2ccoc2)nc(-c2ccoc2)n1 5820 nM
COc1cccc(-c2nccc(NCc3ccc(C)cc3)n2)c1 23200 nM

activity, negative = inhibition, inactive:
COc1ccc(CNc2ccnc(-c3c(C)noc3C)n2)cc1 -2.38%
Cc1noc(C)c1-c1ncccn1 -5.28%
